# Screens as filed in PubChem.
# L3MBTL1 inh – qHTS Assay for the Inhibitors of L3MBTL1. 230,000 compounds, 0.66% hits. Potency, µM (titrated, usually from 57.1 µM), usual class: inhibitors. Lethal(3)malignant brain tumor-like protein 1 (Homo sapiens), Q9Y468. AID 485360, 2010. AlphaScreen L3MBTL1–H3K9me1 peptide binding; further: nearly all actives have a fitted effect of over 60% in size
#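 L3MBTL1 (50 nM) pre-complexed 30 min with biotinylated H3(1-15)K9me1 peptide (75 nM), then compounds added for 30 min at room temperature; AlphaScreen streptavidin donor/nickel chelate acceptor beads (10 ug/mL final) read after 30 min dark incubation.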
# G9a block – qHTS Assay for Inhibitors of Histone Lysine Methyltransferase G9a. AID 504332, 2011. Potency, µM (titrated, usually from 102 µM), usual class: inhibitors. G9a H3K9 monomethylation, AlphaScreen, 2 h. Histone-lysine N-methyltransferase EHMT2 (Homo sapiens), Q96KQ7. 350,000 compounds, 8.8% hits; further: nearly all actives have a fitted effect of over 75% in size
# Target sequence (Q96KQ7 913-1193 limits assumed): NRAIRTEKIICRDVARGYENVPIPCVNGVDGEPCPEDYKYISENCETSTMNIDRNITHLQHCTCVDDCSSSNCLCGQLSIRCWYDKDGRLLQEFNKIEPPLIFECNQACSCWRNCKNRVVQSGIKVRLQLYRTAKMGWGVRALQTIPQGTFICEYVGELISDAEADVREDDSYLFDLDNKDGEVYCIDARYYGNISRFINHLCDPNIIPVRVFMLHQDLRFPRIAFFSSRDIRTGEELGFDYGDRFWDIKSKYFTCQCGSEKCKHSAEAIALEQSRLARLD
#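 Signal arises when biotinylated H3K9 peptide, once monomethylated, bridges streptavidin donor and antibody-captured acceptor beads. Enzyme at 20 nM was preincubated 15 min with test compounds; peptide 500 nM and SAM 20 uM then reacted for 2 h.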
# BAZ2B inh – qHTS Assay for Inhibitors of BAZ2B. Bromodomain adjacent to zinc finger domain protein 2B (Homo sapiens), Q9UIF8. AlphaScreen BAZ2B-H3K14Ac peptide displacement. Potency, µM (doses to about 114 µM), actives largely listed as inhibitors. 360,000 compounds, 4.4% hits. AID 504333, 2011; further: nearly all actives have a fitted effect of over 60% in size
#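 AlphaScreen displacement of biotin-H3(5-23)K14Ac peptide (50 nM final) from BAZ2B (50 nM final) in PBS pH 7.4, 0.01% Tween-20; complex preformed 30 min RT, then compounds (top 110 uM) 30 min RT, beads 20 min dark.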
# HP1b chromo inh – HTS for Inhibitors of HP1-beta Chromodomain Interactions with Methylated Histone Tails. Chromobox protein homolog 1 (Homo sapiens), P83916. AlphaScreen HP1-beta / biotin-H3K9me3 peptide binding. Potency, µM (doses to about 114 µM), actives largely listed as inhibitors. 390,000 compounds, 0.56% hits. AID 540317, 2011; further: nearly all actives have a fitted effect of over 70% in size
# Target sequence (P83916 whole entry, looked up): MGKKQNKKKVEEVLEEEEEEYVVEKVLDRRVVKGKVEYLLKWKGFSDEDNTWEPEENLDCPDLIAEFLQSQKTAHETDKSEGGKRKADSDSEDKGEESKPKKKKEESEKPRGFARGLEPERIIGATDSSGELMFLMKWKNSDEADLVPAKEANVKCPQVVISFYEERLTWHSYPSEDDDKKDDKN
#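 AlphaScreen: HP1-beta (50 nM) preformed 30 min with biotin-H3(1-18)K9me3 peptide (50 nM) in PBS pH 7.4, 0.01% Tween-20. Compound added for 30 min at RT, then streptavidin donor/nickel chelate acceptor beads (10 ug/mL) for 30 min.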
# JMJD2A Tudor inh – qHTS Assay for Inhibitors of JMJD2A-Tudor Domain; Lysine-specific demethylase 4A (Homo sapiens), O75164; Potency, µM (highest dose often 114 µM), hits mostly inhibitors; AlphaScreen JMJD2A-Tudor / H3K4me3 peptide binding; 390,000 compounds, 4.4% hits; AID 504339, 2011; further: nearly all actives have a fitted effect of over 50% in size
# Sfp inh – qHTS Assay for Inhibitors of Bacillus subtilis Sfp phosphopantetheinyl transferase (PPTase). Biochemical Sfp PPTase activity, qHTS. Potency, µM, most hits filed as inhibitors. 310,000 compounds, 3.5% hits;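 further: the enzyme is Sfp with the accession as filed and its product quenches rhodamine fluorescence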
#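 Compounds were incubated with enzyme (final 15 nM) for 15 min at room temperature before substrate addition started the reaction. Fluorescence at 525 nm excitation, 598 nm emission was recorded immediately and after 30 minutes.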
# Numbers stand for hits; – = inactive; ? = inconclusive; · = no result given; [ ] = remark or other dose. In the library only some 12% were active in any assay of this set; here they are far more common. The call rests on the fitted dose curve; in most records, active means well fitted curve in the direction sought with a large enough effect; inconclusive means small, poorly fitted or top-dose-only effect, or another doubt; inactive means no such curve, though single readings can be large; an effect the other way counts as inactive or inconclusive.
SMILES,L3MBTL1 inh,G9a block,BAZ2B inh,HP1b chromo inh,JMJD2A Tudor inh,Sfp inh
COc1ccc(/C=C(\NC(=O)c2ccc(C)cc2)C(=O)NCCCn2ccnc2)cc1OC,·,–,50µM,–,–,–
CCS(=O)(=O)c1ccc2oc(Nc3ccccc3Cl)nc2c1,·,–,–,–,–,–
Cc1cccnc1NC(=O)CN1C(=O)COc2ccc(Cl)cc21,–,–,56.2µM,–,–,–
CSc1nsc(/C=C/Nc2ccc(C)cc2)c1C#N,·,2.24µM,?,–,–,–
Cc1ccccc1CSCC(Nc1ccc(C(=O)O)cc1[N+](=O)[O-])C(=O)O (stereo not given),·,–,–,–,–,–
CCn1c(CNC(=O)c2cccc(C)c2)nnc1SCC(=O)Nc1cccc(OC)c1,·,–[12.7 µM],–,–,–,–
COc1ccccc1C(=O)N1CCC(N2CCN(c3ccccc3)CC2)CC1,–,35µM,50µM,?,2.5µM,–
CN(C)CCC=C1c2ccccc2C(C)(C)c2ccccc21,·,?,·,·,·,–
CC(=O)Nc1ccc2nc3c(=O)[nH]c(=O)[nH]c3nc2c1,·,?,?,–,–,·
Cc1ccn2c(NC3CCCC3)c(-c3cccs3)nc2c1,–,45µM,?,–,10µM,–
Cc1cc(/N=C/C=C2/N(C)c3ccccc3C2(C)C)n(CCC#N)n1,·,·,·,–,?,·
COc1ccc(C(=O)/C=C/c2ccc(OC)cc2OC)c(O)c1,–,?,?,–,17.8µM,?
COc1c(O)cc2oc3cc(O)c(CC=C(C)C)c(O)c3c(=O)c2c1CC=C(C)C,·,·,·,·,·,–
CN(C(=O)CN1CCN(c2cnn(-c3ccccc3)c(=O)c2Cl)CC1)C1CCS(=O)(=O)C1 (stereo not given),–,–[12.7 µM],–,–,–,·
CCc1nnc2n1N=C(c1ccccc1)CS2,·,–,–,–,–,–
COc1cc(NC(=O)c2sc(C)nc2C)c(OC)cc1NC(=O)c1ccccc1,·,–,–,–,–,–
C=CCn1c(=O)c2ccccc2n2c(SCC(C)=O)nnc12,·,–,–,–,–,–
COc1cc(OC)c(OC)cc1/C=N/Nc1ccc(Cl)nn1,·,–,–,–,–,–
COc1ccccc1C1CC(c2cccs2)=Nc2ccccc2S1 (stereo not given),·,–[12.7 µM],–,–,–,50.1µM
NC1=NC(=O)/C(=C/c2cn(Cc3ccccc3)c3ccccc23)S1,–,50µM,?,–,–,?
Fc1ccc(-c2n[nH]c(=S)n2-c2ccc3c(c2)OCCO3)cc1,–,·,–,?,2.82µM,?
COc1cc(C(=O)N2CCN(C(=O)Cc3ccccc3)CC2)cc(OC)c1OC,–,?,–,–,–,–
Cc1cn(C(=O)c2ccccc2)c(=S)n1-c1ccc(Br)cc1,–,–,–,–,–,–
Cc1ccc(-c2csc(NS(=O)(=O)c3cccc(F)c3)n2)o1,28.2µM,·,·,–,56.2µM,·
CCOC(=O)c1ccc(S(=O)(=O)NCCN(CC)CC)cc1,–,?,–,–,–,–
SMILES,L3MBTL1 inh,G9a block,BAZ2B inh,HP1b chromo inh,JMJD2A Tudor inh,Sfp inh
Cc1cccc(N(CC(=O)NC2CCCCC2)C(=O)Cn2nnc(-c3ccc(C)o3)n2)c1,–,45µM,–,–,–,–
CCn1c(C)c(C)c2cc(C(=O)N3CCN(c4ccccc4)CC3)ccc21,·,?,28µM,?,45µM,–
Cc1nc2ccccc2c(C)c1C(=O)c1ccccc1,–,50µM,?,–,–[11.4 µM],–
COc1cccc(-c2nc(CS(=O)CC(=O)NC(C)CCc3ccccc3)c(C)o2)c1 (stereo not given),·,?,–,–,–,–
CCOC(=O)C1CCCN(C2=NC(=O)/C(=C/c3ccc(OC)cc3OC)S2)C1 (stereo not given),·,25.1µM,–,–,–,44.7µM
COCCCNc1oc(COc2ccc(Cl)cc2Cl)nc1C#N,–,31.6µM,–,–,?,–
Fc1ccccc1NC(=S)NCc1ccc2c(c1)OCO2,–,–,–,–,–,–
COc1cccc([C@H](O)Cn2cc(-c3cccc(CON=C(C)C)c3)nn2)c1,·,·,·,·,·,–
CC(=O)Nc1ccc2nc(NC(=O)c3cccnc3)sc2c1,–,–,–,–,–,–
CN=c1scc(-c2ccco2)n1/N=C/c1ccc(O)c(O)c1,·,11µM,28µM,?,–[11.4 µM],50µM
C/C(=N\NC(N)=S)C12CC3CC(CC(C3)C1)C2,·,–[12.7 µM],–,–,–,–
COc1ccc(OC)c(NC(=O)Cn2c(=O)n(Cc3nc(C)no3)c(=O)c3ccccc32)c1,·,–,–,–,–,·
Cc1cc(NCc2ccccn2)nc2ccccc12,·,–,–,–,–,–
COC(=O)C(NNc1ccccc1)(NC(=O)c1ccc(F)cc1)C(F)(F)F (stereo not given),–,35µM,–,–,–,–
C=C(C)C(=O)Nc1cccc(C2=NOC3(C2)C[C@H](C(N)=O)N(C(=O)CC#N)C3)c1 (stereo not given in full),·,?,40µM,?,25µM,–
COc1ccc(N2C(=O)c3ccc(C(=O)Nc4ccccc4O)cc3C2=O)cc1,–,–,?,–,–,–
Cc1ccc(NC(=O)CCC(=O)NNC(=O)/C=C/C(=O)O)c(C)c1,–,10µM,–,–,?,–
O=C(NC(=S)N1CCCCCC1)c1ccccc1Cl,·,–,–,–,–,–
Nc1ncnc2nc(SCc3ccccc3)[nH]c12,–,–,–,–,–,–
Cc1ccc(CNC(=O)CNC(=S)N(Cc2ccccc2)Cc2cccnc2)cc1,·,–,–,–,–,–
Cc1ccc(CN2CCSCC2)c(C)c1,–,4.47µM,?,?,–,?
O=c1[nH]cnc2nc[nH]c12,·,–[12.7 µM],·,·,·,79.4µM
CN(C(=O)COC(=O)c1ccccc1Nc1ccccc1)c1c(N)n(Cc2ccccc2)c(=O)[nH]c1=O,–,14µM,–,–,–,·
Cc1cc(C)c(NC(=S)NCC2CCN(C(C)c3ccccc3)C2)c(C)c1 (stereo not given),·,10µM,–,–,?,3.5µM
Brc1ccccc1-c1nnc2sc(-c3ccc4c(c3)OCCO4)nn12,–[11.4 µM],–[12.7 µM],–,–,–,–
O=C(NCc1ccccc1)c1ccc2nccnc2c1,·,–,–,–,–,–
CSC1=NC(C(Cl)(Cl)Cl)N=C(c2ccc(C)cc2)N1 (stereo not given),–,14.1µM,–,–,–,–
